# Source: PubChem
# A selection: hits, their analogues and other compounds. The true share with any hit is near 1.6%.
# Myeloid diff 2 = myeloid differentiation induction. ER-HoxA9 myeloid progenitors, lysozyme-GFP differentiation, flow cytometry. calls only at 10 µM. 360,000 compounds, 1% hits;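 active = normalized GFP-positive differentiation at or above the plate's own cutoff, the solvent-only control mean plus 3 SD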;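 note: cells exposed to compound for four days before flow analysis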
# RAD54 branch = blocks human RAD54 Holliday junction branch migration | FAM/BHQ fluorescence | inhibition, % at 10.4 µM | 360,000 compounds, 0.14% hits;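 active = mean normalized replicate activity at least 40 and at least half of replicates scoring 40 or more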;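 note: 0% = median of neutral control wells and 100% = median of positive control wells; inhibitors cause a drop in the FAM fluorescence signal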
# Vif inh = blocks HIV Vif function; 340,000 compounds, 0.35% hits; inhibition, % at 7.49 µM; AID 602346; HEK293T cells, Vif self-association by quenched fluorescence, imaging, 24 h; in the data active = inhibition above about 50%, passing the limit was not always enough
# N-glyco inh = N-linked glycosylation inhibition. D54 ERlucT glycosylation luciferase reporter, 24 h; percent of 100 nM tunicamycin response. reporter increase, % at 12.5 µM. 360,000 compounds, 0.23% hits;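 active = mean luciferase reporter signal, scaled so untreated is 0 and the glycosylation-blocking control 100, at or above a set limit in every replicate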;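 note: luciferase carries N-glycosylation sites so blocking glycosylation raises the light; 0% = median of neutral control wells and 100% = median of 100 nM tunicamycin wells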
# ABCB6 inh MLPCN = inhibitors of human ABC transporter ABCB6 | Q9NP58 | fluorescence ratio to DMSO, % at 10 µM | 360,000 compounds, 0.19% hits | K562-ABCB6 porphyrin accumulation, flow cytometry, 1 h; hits give low values | AID 602162;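 active = fluorescence ratio to DMSO below 75%, the collection mean minus 3 SD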;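 note: signal is porphyrin accumulated inside mitochondria; 100% equals median channel fluorescence of DMSO control wells; lower ratio means ABCB6 inhibition with less porphyrin fluorescence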
# Target sequence (Q9NP58 whole entry, looked up): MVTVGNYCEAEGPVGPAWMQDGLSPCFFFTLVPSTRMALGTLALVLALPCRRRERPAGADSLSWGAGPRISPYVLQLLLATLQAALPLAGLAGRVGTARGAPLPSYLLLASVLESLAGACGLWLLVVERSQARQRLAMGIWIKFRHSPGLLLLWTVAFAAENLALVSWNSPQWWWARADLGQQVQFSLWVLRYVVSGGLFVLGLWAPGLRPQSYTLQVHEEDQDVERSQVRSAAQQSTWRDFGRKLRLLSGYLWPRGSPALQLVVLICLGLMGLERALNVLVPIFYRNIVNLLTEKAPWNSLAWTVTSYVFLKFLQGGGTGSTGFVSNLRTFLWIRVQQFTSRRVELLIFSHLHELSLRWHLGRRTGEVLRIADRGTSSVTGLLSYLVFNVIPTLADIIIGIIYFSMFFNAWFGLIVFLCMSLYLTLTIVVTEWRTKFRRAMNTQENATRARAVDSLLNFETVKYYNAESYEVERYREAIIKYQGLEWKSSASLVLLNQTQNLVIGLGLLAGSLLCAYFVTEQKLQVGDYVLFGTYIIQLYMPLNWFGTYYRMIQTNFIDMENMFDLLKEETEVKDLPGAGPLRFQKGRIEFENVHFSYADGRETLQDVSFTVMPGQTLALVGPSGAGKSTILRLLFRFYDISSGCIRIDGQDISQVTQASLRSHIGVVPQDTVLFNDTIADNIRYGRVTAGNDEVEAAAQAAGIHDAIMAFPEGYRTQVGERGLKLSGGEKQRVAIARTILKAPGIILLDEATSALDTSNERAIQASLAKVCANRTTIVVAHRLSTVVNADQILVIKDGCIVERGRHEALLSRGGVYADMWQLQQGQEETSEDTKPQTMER
# * = called active by the depositor; i = inactive; ? = inconclusive; . = not tested or not shown; + = active, no number.
SMILES,Myeloid diff 2,RAD54 branch,Vif inh,N-glyco inh,ABCB6 inh MLPCN
O=C(NCCN1CCNCC1)c1ccccc1O,i,-8,62*,-1,88
CC(=O)c1cccc(Nc2cc(C)nc3c(C)cc(C)cc23)c1,i,.,-5,67*,101
CCOC(=O)N1CCC(NC(=O)CS(=O)(=O)Cc2nc(-c3ccccc3C)oc2C)CC1,+,-2,-14,2,92
O=C(CCCOc1ccc(Cl)cc1Cl)NCCCn1ccnc1,i,.,-11,-1,97
COc1cc(C=C(c2nc3ccccc3s2)c2nc3ccccc3s2)ccc1O,i,0,-13,5,122
Cc1ccc(C(=O)NCCCn2ccnc2)cc1C,i,-7,-3,0,95
CNC[C@H]1OCCCC[C@@H](C)Oc2ccc(NC(=O)Nc3ccc4c(c3)OCO4)cc2C(=O)N([C@H](C)CO)C[C@@H]1C,.,-6,.,.,.
O=C(c1ccccc1)N1CCN(C(=O)c2cccnc2)CC1,+,-1,-9,1,101
COc1ccc(C(=O)Nc2nccs2)cc1[N+](=O)[O-],i,1,0,2,104
CCN(CC)c1nc(N)c2c(N)nc3c(c2c1C#N)CC(c1ccccc1)O3 (stereo unspecified),i,-27,-3,6,110
CCOC(=O)/C(=C\c1ccccc1)C(=O)c1cc(C(C)=O)c(Nc2ccccc2)s1,?,9,5,35*,99
Nc1ccc(CN2CCCCCC2)cc1,+,1,.,-2,94
C[C@@H](NC(=O)C[C@H]1CC[C@@H](NC(=O)c2cccnc2)[C@@H](CO)O1)c1ccccc1,.,-3,.,.,.
CNC(=O)c1ccsc1NC(=O)CCS(=O)(=O)c1ccc(F)cc1,i,-1,-2,-8,87
c1ccc2[nH]c3cc4ncnc4cc3nc2c1,i,.,0,26*,116
CCCNC(=O)N1C[C@H]2[C@@H](c3ccccc31)[C@@H](CO)N2C(=O)c1ccncc1,.,11,.,.,.
Cc1c(NC(=O)c2cc3ccccc3oc2=O)c(=O)n(-c2ccccc2)n1C,i,-11,90*,-1,82
Cc1sc2nc(CN3CCCCC3)nc(Cl)c2c1C,+,.,16,-3,103
O=C(C[C@H]1CC[C@@H](NC(=O)C2CC2)[C@@H](CO)O1)NC1CCC1,.,-3,.,.,.
O=C(OCC(O)COC(=O)c1cccnc1)c1cccnc1,+,5,13,0,i
Cc1ccc(S(=O)(=O)Nc2ccc(SC(F)F)cc2)c(C)c1,i,.,61*,-3,99
CNC(=O)C1=C[C@H](c2csc3ccccc23)C[C@H](OCc2ccc(CO)cc2)O1,.,-4,.,.,.
Nc1ccc(-n2nc3ccccc3n2)cc1,i,-4,-18,-3,101
N#Cc1c(-c2ccccc2)cc(C2CC2)nc1SCC(=O)c1cccs1,i,-4,86*,1,99
Cc1ccc2c(c1)C1CN(C)CCC1N2S(=O)(=O)c1ccc(C#N)cc1 (stereo unspecified),i,3,55*,0,90
SMILES,Myeloid diff 2,RAD54 branch,Vif inh,N-glyco inh,ABCB6 inh MLPCN
N#Cc1cc(C(=O)c2cc(F)ccc2O)cn(-c2nccs2)c1=O,+,-92,-1,0,211
Cc1cccc(N2CCN(C(=O)c3cc4ccccc4oc3=O)CC2)c1C,i,-9,68*,2,96
COc1ccc(CN2CCN(S(=O)(=O)c3ccc(NC(C)=O)cc3)CC2)c(OC)c1OC,+,.,1,-2,97
Cc1cccc(-n2c(C)c(-c3ccccc3)[nH]c2=S)c1,+,3,-5,5,88
CCCCNc1c(-c2ccc(OC)c(Sc3ccc(OC)cc3)c2)nc2ccccn12,i,-1,-1,-6,92
CCOCCCNC(=O)/C(C#N)=C/c1cc(Br)c(O)c(Br)c1,.,-11,17,30*,100
O=C(NCCCn1ccnc1)c1ccc2nccnc2c1,+,14,-5,0,102
Cc1ccnc(NC(=O)CCC(=O)N(CC(=O)NCc2ccccc2)Cc2ccccc2)c1,i,-5,0,3,96
COc1ccc(C2C(C#N)=C(C)NC3=C2C(=O)c2ccccc23)cc1 (stereo unspecified),i,10,1,-4,97
C[C@H](CO)N1C[C@H](C)[C@@H](CN(C)S(=O)(=O)c2cccs2)Oc2ccc(NS(=O)(=O)c3ccc(F)cc3)cc2CC1=O,.,2,.,.,.
O=C(C[C@@H]1CC[C@H]2[C@@H](COC[C@@H](O)CN2Cc2cc(F)cc(F)c2)O1)NCc1cccc(F)c1,.,0,.,.,.
Clc1nc(-c2ccccc2)c2ccccc2n1,i,3,11,0,101
C[n+]1c2n(c3ccccc31)N=C(c1ccc(Cl)cc1)CS2,+,19,4,22,96
COc1cc(C2C(C#N)=C(C)NC3=C2C(=O)c2ccccc23)cc(OC)c1OC (stereo unspecified),+,9,.,12,97
CCNC(=O)[C@H]1[C@H](CO)[C@H]2Cn3c(ccc(C4=CCCC4)c3=O)[C@@H]1N2Cc1ccncc1,.,-1,.,.,.
CO[C@H]1CN(C)C(=O)c2ccc(NS(=O)(=O)c3ccccc3F)cc2OC[C@H](C)NC[C@H]1C,.,3,.,.,.
COc1ccc(CN2C[C@@H](C)[C@@H](OC)CN(C)C(=O)c3cc(NC(C)=O)ccc3OC[C@H]2C)cc1,.,8,.,.,.
C[C@@H]1CN([C@H](C)CO)S(=O)(=O)c2ccc(/C=C/c3ccccc3)cc2O[C@H]1CN(C)C(=O)CN1CCOCC1,.,1,.,.,.
CN(CC(=O)NCCc1ccc(S(N)(=O)=O)cc1)S(=O)(=O)c1ccc(Br)s1,i,-18,62*,-1,93
COC(=O)C[C@@H]1CC[C@H]2[C@H](COc3ccc(NS(=O)(=O)c4ccc(F)cc4)cc3C(=O)N2C)O1,.,3,.,.,.
CCCCn1c(N)c(N(CCOC)C(=O)c2cc(CC)c(C)s2)c(=O)[nH]c1=O,i,13,-4,4,107
Oc1ccc(CNc2ccccc2)c2cccnc12,i,1,-7,-1,90
COc1ccc(-c2cc(C(F)F)n3ncc(C(=O)N4CCN(C(=O)c5ccco5)CC4)c3n2)cc1,+,18,-7,2,97
Cc1ccc(S(=O)(=O)CCSc2nc(C)cc(C(F)(F)F)c2C#N)cc1,+,-9,.,-10,296
CN(C)S(=O)(=O)N1CCN(S(=O)(=O)N2CCOCC2)CC1,i,.,-3,0,101
